The source of these data is PubChem BioAssay AID493200 (National Center for Advancing Translational Sciences (NCATS), 2011).

Molecules are shown by their SMILES. Inconclusive results are not listed. A number with no mark means an inactive call. Calls follow the shape of the dose curve; as a rule, active = well fitted activation curve with a large enough effect; inconclusive = small, poorly fitted or top-dose-only effect; inactive = no such curve, though single readings can be large or run the other way.

The assay is described as follows: qHTS Assay for Rab9 Promoter Activators: Initial hit validation from the primary screen. Also: % of control where 0% means no effect. Particulars: Huh7 Rab9 promoter luciferase reporter, 24 h; series mostly up to 46.1 µM; activation: at the top concentration. From the text: NIH Chemical Genomics Center [NCGC] NIH Molecular Libraries Probe Production centers Network [MLPCN] MLPCN Grant: MH089537-01 Assay Submitter (PI): Yiannis A. Ioannou NCGC Assay Overview: Niemann Pick Type C (NPC) is a rare neurodegenerative lipidosis that is characterized by lipid storage in the endosomal/lysosomal system. Treatment modalities for this devastating disease are currently non-existent due to the severe obstacles associated with accessing the central nervous system with proteins or genes (Ioannou, 2000). We have developed a new paradigm, termed "Orphan Receptor Bypass Therapy" (ORByT), to address these disorders. This paradigm posits the existence of endogenous "suppressor" proteins whose expression can dramatically improve LSD pathogenesis. The goal is the identification/discovery of small chemical compounds that can modulate the expression of these proteins and provide a new treatment modality for these devastating disorders. One such protein whose overexpression reverses aspects of the NPC phenotype is Rab9. We have developed and optimized a cell based luciferase reporter assay in 1536 well format for the identification of up-regulators of the Rab9 promoter. This assay presents data on the validation of hits from the primary screen.
The Rab9 promoter is cloned in front of the luciferase reporter gene, therefore […] promoter activation results in luciferase expression. Frozen stock of the Rab9 promoter transfected Huh7 cells were obtained from the laboratory of Dr. Yiannis Ioannou (The Mount Sinai School of Medicine, New York, NY). Cells were propagated and maintained at NCGC in medium containing RPMI-1640 supplemented with 10% FBS, 2mM L-glutamine, and 50ug/ml penicillin/streptomycin. Cells were harvested in and plated for assays in OP-MEM I reduced-serum medium supplemented with 10% FBS. The Amplite luciferase reporter gene assay kit was purchased from ABD Bioquest and prepared/stored according to manufacturers recommendations. qHTS Assay Setup: 1.Dispensed 5ul of Huh7 cells stably expressing Rab9-luciferase at a density of 1500 cells per well 1536-well plates. 2.Incubate cells at 37C, 5% CO2, and 95% humidity for 2 hours. 3.Transferred 23nl per well of compound in DMSO solution. 4.Incubated at 37C, 5% CO2, and 95% humidity for 24 hours. 5.Dispensed 3ul per well of Amplite reagent(ABD Bioquest) per well. 6.Incubate at ambient for 10 minutes. 7.Read using the luminescence protocol on the ViewLux plate reader (Perkin Elmer).
For orientation: qHTS replaces the single test concentration by a dilution series.
As for `CCC(=NCc1cccnc1)c1c(O)n(-c2ccccc2)c(=O)[nH]c1=O`, the “activation” value was 2.99%.

As to `Cc1cccn2c(NCC3CCCO3)c(C(C)C)nc12` (stereo unspecified), the “activation” value was 1.37%.

On to `COc1cccc(CCNCc2ccc(SC)cc2)c1`, for which the “activation” value is -3.84%.

Turning to `O=C1c2ccccc2C(=O)N1Cc1nc2ccccc2c(=O)n1-c1cccnc1`, the “activation” value was -2.02%.

Consider `CN1CCc2cc3c(c4c2C1Cc1ccccc1-4)OCO3` (stereo unspecified), for which the “activation” value is -44.1%.

On to `COc1ccc(C(CC(=O)N2CCC3(CC2)OCCO3)NS(=O)(=O)c2ccc(F)cc2)cc1` (stereo unspecified), for which the “activation” value was -4.36%.
